Laboratory results taken from PubChem BioAssay (Tox21).
Results filed as inconclusive are left out. The source made the active and inactive calls. The call rests on the fitted dose curve; in most records, active means well fitted activation curve with a large enough effect in the repeat runs; inconclusive means weak or mixed curves; inactive means flat fitted curve, though single readings scatter.

Test: A CellTox Green Cytotoxicity Assay to monitor cytotoxicity in HepG2 cells - 8 hour (AID 1224890); further: nearly all actives have a fitted effect of over 45% in size
Conditions: CellTox Green fluorescence; series mostly up to 76.8 µM; cytotoxicity increase: at the top concentration
How it was run: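 Read-out is fluorescence of a cyanine dye excluded from live cells that stains DNA of dead HepG2 cells, with signal proportional to cytotoxicity. Plates were read at 0, 8, 16, 24, 32 and 40 h after compound addition.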
On the % scale 0 is the no-effect control and ±100 the full control effect; potency means the concentration at half of the fitted maximal effect.

Row | Compound | cytotoxicity increase | Potency
1 | CCOC(=O)[C@@H](C)Oc1ccc(Oc2nc3ccc(Cl)cc3o2)cc1 | -13% (inactive) | 
2 | CCCCCCCCSCCO | 17.9% (inactive) | 
3 | CC(C)(C)C(=O)C(Oc1ccc(Cl)cc1)n1ccnc1 (stereo not given) | -1.15% [at 35.3 µM] (inactive) | 
4 | Cc1oncc1C(=O)Nc1ccc(C(F)(F)F)cc1 |  | inactive
5 | CC1(C)C2=CCCC(C)(C)[C@]23CC[C@H]1C3 | 11.1% (inactive) | 
6 | COC(=O)[C@@H]1CC2=CC(=O)CC[C@]2(C)[C@@]23O[C@@H]2C[C@@]2(C)[C@@H](CC[C@@]24CCC(=O)O4)[C@H]13 | 6.83% [at 35.3 µM] (inactive) | 
7 | CCC(C(=O)OCCOCCN(CC)CC)c1ccccc1 (stereo not given) | -22.7% [at 35.3 µM] (inactive) | 
8 | C[Si]1(C)O[Si](C)(C)O[Si](C)(C)O1 | -7.62% (inactive) | 
9 | CN1C(=O)CC(C)(c2ccccc2)C1=O (stereo not given) | -14% [at 35.3 µM] (inactive) | 
10 | CN1CCN(c2c(F)cc3c(=O)c(C(=O)O)cn4c3c2OCN4C)CC1 | -3.25% [at 15.8 µM] (inactive) | 
11 | Cc1cc(O)c(C(C)C)cc1Cl |  | 43.6 µM (active)
12 | CCOc1cc(N)c(Cl)cc1C(=O)NCC1CN(Cc2ccc(F)cc2)CCO1 (stereo not given) | 0.233% [at 35.3 µM] (inactive) | 
13 | CC1=NN(c2ccc(C(=O)O)cc2)C(=O)C1 | -8.65% (inactive) | 
14 | CC(=O)Oc1ccc(C(=C2CCCCC2)c2ccc(OC(C)=O)cc2)cc1 | -10.9% [at 35.3 µM] (inactive) | 
15 | CCCCC1C(=O)N(c2ccccc2)N(c2ccc(O)cc2)C1=O (stereo not given) | 3.36% [at 35.3 µM] (inactive) | 
16 | Cc1ccc(Nc2nccc(N(C)c3ccc4c(C)n(C)nc4c3)n2)cc1S(N)(=O)=O | -4.27% [at 35.3 µM] (inactive) | 
17 | COc1cc2[nH]c(=O)[nH]c(=O)c2cc1OC | -11.3% [at 35.3 µM] (inactive) | 
18 | CC(=O)[C@H]1CC[C@H]2[C@@H]3C=CC4=CC(=O)CC[C@@]4(C)[C@@H]3CC[C@]12C | -2.41% [at 35.3 µM] (inactive) | 
19 | CCn1cc(C(=O)O)c(=O)c2cc(F)c(N3CCNCC3)nc21 | 11.1% [at 35.3 µM] (inactive) | 
20 | CC(CCc1ccc2c(c1)OCO2)NN (stereo not given) | 1.11% [at 35.3 µM] (inactive) | 

Row | Compound | cytotoxicity increase | Potency
21 | CCCCC(=O)O[C@]1(C(=O)CO)CC[C@H]2[C@@H]3CCC4=CC(=O)CC[C@]4(C)[C@H]3[C@@H](O)C[C@@]21C | -9.61% [at 35.3 µM] (inactive) | 
22 | COc1ccc([C@@H]2Sc3ccccc3NC(=O)[C@@H]2O)cc1 | -2.99% [at 35.3 µM] (inactive) | 
23 | CN1CCCN=C1/C=C/c1cccs1 | -4.39% [at 35.3 µM] (inactive) | 
24 | O=C(NCCCN1CCOCC1)c1ccc(Cl)cc1 | -7.85% [at 35.3 µM] (inactive) | 
25 | CCCCCC=CCC=CCCCCCCCC(=O)OCC | -1.73% [at 35.3 µM] (inactive) | 
26 | CC(=O)CC(c1ccc([N+](=O)[O-])cc1)c1c(O)c2ccccc2oc1=O (stereo not given) | -0.505% [at 35.3 µM] (inactive) | 
27 | CCc1nn(CCCN2CCN(c3cccc(Cl)c3)CC2)c(=O)n1CCOc1ccccc1 | -30.6% [at 35.3 µM] (inactive) | 
28 | c1cnc2c(n1)CCCC2 |  | 38.9 µM (active)
29 | CC1CN(c2cc3c(cc2F)c(=O)c(C(=O)O)cn3-c2ccc(F)cc2F)CCN1 (stereo not given) | -0.506% [at 6.97 µM] (inactive) | 
30 | CCOC(=O)C(C)Oc1ccc(Oc2nc3ccc(Cl)cc3o2)cc1 (stereo not given) | -1.66% (inactive) | 
31 | O=C(CCCCCCC(=O)Nc1ccccc1)NO | -1.34% [at 35.3 µM] (inactive) | 
32 | C=CC(=C)CCCC(C)(C)OC(C)=O | -9.78% (inactive) | 
33 | Nc1c(I)cc(I)c(C(=O)N(CCC(=O)O)c2ccccc2)c1I | 2.11% [at 35.3 µM] (inactive) | 
34 | O=C(O)C(Cc1cc(I)c(O)c(I)c1)c1ccccc1 (stereo not given) | -3.04% [at 35.3 µM] (inactive) | 
35 | COC(=O)c1cc(Cl)ccc1NS(=O)(=O)C(F)(F)F | 6.64% [at 35.3 µM] (inactive) | 
36 | O=C1OCCN1/N=C/c1ccc([N+](=O)[O-])o1 | -19.1% [at 35.3 µM] (inactive) | 
37 | NCC1CCCC(CN)C1 (stereo not given) | 6.18% (inactive) | 
38 | CCC1(C)CC(=O)NC1=O (stereo not given) | -10.8% [at 35.3 µM] (inactive) | 
39 | N#C[C@@H]1C[C@@H]2C[C@@H]2N1C(=O)[C@@H](N)C12CC3CC(CC(O)(C3)C1)C2 | 1.37% [at 35.3 µM] (inactive) | 
40 | CC1(C)O[C@@H]2C[C@H]3[C@@H]4CCC5=CC(=O)C=C[C@]5(C)[C@H]4[C@@H](O)C[C@]3(C)[C@]2(C(=O)CO)O1 | -12.8% [at 35.3 µM] (inactive) | 
